{
  "source": "PubChem BioAssay AID463082",
  "about": "(The Scripps Research Institute Molecular Screening Center, 2010)",
  "note": "Screen size: about 330,000 compounds; about 4,900 (1.5%) were called active. Only a selection was taken, and actives are over-represented in it overall. Unmarked numbers belong to inactive results.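 How the source made its calls: active means inhibition above the mean inhibition across the screen plus 3 SD (cut at about 25% in these data); inactive means the rest.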",
  "data": [
    {"target": "Platelet-activating factor acetylhydrolase (Homo sapiens) (UniProt Q13093)", "sequence (Q13093 whole entry, looked up)": "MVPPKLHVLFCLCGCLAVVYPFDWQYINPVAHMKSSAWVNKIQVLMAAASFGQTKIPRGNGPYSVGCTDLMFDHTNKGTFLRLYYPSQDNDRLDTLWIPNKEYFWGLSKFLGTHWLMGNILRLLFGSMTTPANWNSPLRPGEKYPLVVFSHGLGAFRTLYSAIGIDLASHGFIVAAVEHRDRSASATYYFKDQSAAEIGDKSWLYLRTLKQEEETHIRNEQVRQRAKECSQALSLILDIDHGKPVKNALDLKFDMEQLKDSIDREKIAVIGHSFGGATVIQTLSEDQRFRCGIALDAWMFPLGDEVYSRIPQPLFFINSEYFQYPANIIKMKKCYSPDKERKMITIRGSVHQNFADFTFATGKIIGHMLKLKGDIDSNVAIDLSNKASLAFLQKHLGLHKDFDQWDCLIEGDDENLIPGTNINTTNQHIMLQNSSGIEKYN", "assay": "pPAFAH enzyme inhibitors, primary screen, biochemical, fluorescence polarization, human (AID 463082);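 further: inhibitors block binding of the rhodamine activity-based probe so polarization drops; 0% = enzyme with DMSO and 100% = wells lacking pPAFAH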", "details": "recombinant pPAFAH, FP-rhodamine probe fluorescence polarization; at 3.39 µM; active compounds read high", "values": [
      {"smiles": "CCOc1cccc2c1OC1(CCCCC1)N1N=C(c3cccnc3)CC21", "note": "(centres undefined)", "inhibition": "8.14%"},
      {"smiles": "CN(CC(=O)Nc1c(Cl)cccc1Cl)C(=O)CC1OC(=O)c2ccccc21", "note": "(centres undefined)", "inhibition": "1.34%"},
      {"smiles": "N#CC(Cc1cc2ccccc2n1S(=O)(=O)c1ccccc1)OCc1ccccc1", "note": "(centres undefined)", "inhibition": "3.57%"},
      {"smiles": "CC(C)(C)OC(=O)NCCCC1=CC2=CC(=O)C(C)(OC(=O)c3ccco3)C(=O)C2=CO1", "note": "(centres undefined)", "inhibition": "33.5% (active)"},
      {"smiles": "O=C(COC(=O)CNS(=O)(=O)c1ccc(F)c(F)c1F)NC1CCCC1", "inhibition": "29.2% (active)"},
      {"smiles": "COCCCNC(=O)CC1C[C@H](C(=O)N2CCCCC2)[C@@]2(CCc3ccccc3)c3[nH]c4ccccc4c3CCN2C1=O", "note": "(some centres undefined)", "inhibition": "1.17%"},
      {"smiles": "CCOC(=O)CSc1nnc(CNC(=O)c2cccs2)n1-c1cc(OC)ccc1OC", "inhibition": "4.54%"},
      {"smiles": "COc1ccc(CNc2cc(C)cc(C)c2)cc1OC", "inhibition": "0.82%"},
      {"smiles": "Cc1cc(=O)[nH]c(SCc2cccc(F)c2)n1", "inhibition": "-3.14%"},
      {"smiles": "Cn1c(=O)c2c(ncn2CC(=O)N/N=C/c2cn[nH]c2-c2ccc(F)cc2)n(C)c1=O", "inhibition": "1.61%"},
      {"smiles": "Cc1cc(/C=C(/C#N)C(=O)Nc2ccc(Cl)cc2)c(C)n1-c1cccnc1", "inhibition": "0.95%"},
      {"smiles": "CC(=O)c1ccc(NC(=O)CCc2nnc3ccc(NCc4ccco4)nn23)cc1", "inhibition": "-0.96%"},
      {"smiles": "O=C(Cc1cccs1)N1CCCC(c2nc(-c3ccc(S(=O)(=O)N4CCCC4)cc3)no2)C1", "note": "(centres undefined)", "inhibition": "3.46%"},
      {"smiles": "CCN1/C(=C\\c2ccc3ccccc3[n+]2CC)Sc2cc(C)ccc21", "inhibition": "36.3% (active)"},
      {"smiles": "COc1ccc(NS(=O)(=O)c2ccc(O)c(C(=O)OCC(=O)NC3CCCCC3)c2)cc1", "inhibition": "26.9% (active)"},
      {"smiles": "CCN(CCCNC(=O)c1ccc2c(c1)NC(=O)CN2C)c1cccc(C)c1", "inhibition": "28% (active)"},
      {"smiles": "CC(=O)N1CCN(C(=O)c2cc(-c3ccc(C)o3)nc3ccccc23)CC1", "inhibition": "41% (active)"},
      {"smiles": "O=C(NOCc1ccccc1)c1cccc([N+](=O)[O-])c1", "inhibition": "7.75%"},
      {"smiles": "Cc1ccsc1C(=O)NNC(=O)COc1ccc(Br)cc1", "inhibition": "5.73%"},
      {"smiles": "C=CC[C@@H](CC(=O)N[C@@H](CO)Cc1ccccc1)C(=O)NCCOC(=O)[C@@H](CC=C)CC(=O)OC(C)(C)C", "inhibition": "1.4%"},
      {"smiles": "CSc1nnc(SCc2nc3sc(C(=O)O)c(C)c3c(=O)[nH]2)s1", "inhibition": "49.9% (active)"},
      {"smiles": "COc1ccccc1NC1=NC(c2ccc(Cl)cc2)N=C(N)N1", "note": "(centres undefined)", "inhibition": "1.26%"},
      {"smiles": "C=CCNC(=O)COC(=O)c1ccccc1C(=O)N(C)C1CCCCC1", "inhibition": "-0.67%"},
      {"smiles": "Cc1ccc(/C=N/NC(=O)c2cc3ccccc3cc2O)o1", "inhibition": "57.2% (active)"},
      {"smiles": "Cc1ccc(C(=O)NC23CC4CC(CC(C4)C2)C3)c(Cl)c1", "inhibition": "5.48%"},
      {"smiles": "COc1cccc(C(=O)N2CCCC(CCC(=O)NCc3ccc(F)c(F)c3)C2)c1", "note": "(centres undefined)", "inhibition": "1.9%"},
      {"smiles": "COCCNC(=O)/C(C#N)=C/c1cccc(OCc2ccccc2)c1", "inhibition": "2.65%"},
      {"smiles": "CCc1ccc(C(CNc2nc(C(F)(F)F)nc3ccccc23)N(C)C)cc1", "note": "(centres undefined)", "inhibition": "-1.56%"},
      {"smiles": "COc1cc(-c2noc(C3CCCN(S(=O)(=O)c4cccc(Cl)c4)C3)n2)cc(OC)c1OC", "note": "(centres undefined)", "inhibition": "1.19%"},
      {"smiles": "CCCN(CC(=O)Nc1ccccc1C)C(=O)c1ccc2[nH]c3c(c2c1)CC(C)CC3", "note": "(centres undefined)", "inhibition": "2.57%"},
      {"smiles": "Cc1cccc(COc2ccccc2/C=N/Nc2ccc([N+](=O)[O-])cc2)c1", "inhibition": "18%"},
      {"smiles": "O=c1ccc2c(-c3ccccc3S(=O)(=O)O)c3ccc(O)c(O)c3oc-2c1O", "inhibition": "70% (active)"},
      {"smiles": "c1ccc(CSc2nnc(-c3ccco3)c(-c3ccco3)n2)cc1", "inhibition": "62% (active)"},
      {"smiles": "Cc1ccccc1-n1c(SCC(=O)Nc2cccc3ccccc23)nc(O)cc1=O", "inhibition": "45.7% (active)"},
      {"smiles": "CN1C(=O)/C(=C/c2ccco2)SC1=Nc1cccc(C(=O)O)c1", "inhibition": "25.1% (active)"},
      {"smiles": "Cc1ccc(C)c(S(=O)(=O)Nc2cc(C)on2)c1", "inhibition": "-1.93%"},
      {"smiles": "COc1ccc(C2=NN(c3nc4ccccc4s3)C(=O)C2)cc1", "inhibition": "10.8%"},
      {"smiles": "CCc1ccc(-c2nn(-c3ccccc3)cc2CSC(=N)N)cc1", "inhibition": "3.9%"},
      {"smiles": "C=CCOc1ccc(/C=C/C(=O)OCC(=O)NC2CCCCCC2)cc1", "inhibition": "12%"},
      {"smiles": "COc1ccccc1C(=O)Nc1ccc(Nc2ccccc2)cc1", "inhibition": "2.35%"},
      {"smiles": "O=C(NCc1cccnc1)c1cn(-c2ccccc2)nc1-c1cccs1", "inhibition": "-4.38%"},
      {"smiles": "COCCNC(=O)c1snc2ccc(Cl)cc12", "inhibition": "-0.4%"},
      {"smiles": "CCCCCCSc1ccc([C@@H]2[C@@H]3C(=O)N(CC)C(=O)[C@@H]3[C@]3(C(=O)OC)CCCCN23)cc1OC", "inhibition": "26.9% (active)"},
      {"smiles": "CC(C)C(C)(C#N)NC(=O)CSc1nc2scc(-c3ccccc3)c2c(=O)[nH]1", "note": "(centres undefined)", "inhibition": "11.1%"},
      {"smiles": "N#Cc1ccccc1S(=O)(=O)N1CCN(C(=O)c2cc(-c3ccccc3)nn2-c2ccccc2)CC1", "inhibition": "0.65%"},
      {"smiles": "CCCn1c(SCC(=O)c2ccc3c(c2)OCCO3)nnc1C(C)C", "inhibition": "3.84%"},
      {"smiles": "CC(C)N(C(=O)CSc1nnc(NC2CC2)s1)c1ccccc1", "inhibition": "-0.35%"},
      {"smiles": "CN(CCOc1ccccc1)C(=O)c1cc(-c2ccco2)nc2ccccc12", "inhibition": "17.3%"},
      {"smiles": "CCCCN1C(=O)CCC(C(=O)O)C1c1ccc(OC)cc1", "note": "(centres undefined)", "inhibition": "2.74%"},
      {"smiles": "Cc1cc(S(=O)(=O)NC2CCCCC2)ccc1OCC(=O)NCc1cccnc1", "inhibition": "8.28%"},
      {"smiles": "Cc1cccc(Cn2cnc3c(N)c(C)c(C)cc32)c1", "inhibition": "9.5%"},
      {"smiles": "COc1ccccc1CNC(=O)COn1nnc2ccc(S(=O)(=O)N3CCOCC3)cc21", "inhibition": "2.22%"},
      {"smiles": "CC(=O)Nc1ccc(OCCC[n+]2cccc(C(=O)[O-])c2)cc1", "inhibition": "-0.37%"},
      {"smiles": "CCc1ccc(N2CC(O)=C(c3nc4ccccc4c(=O)[nH]3)C2=N)cc1", "inhibition": "-1.78%"},
      {"smiles": "COc1ccc(-c2nn(-c3ccccc3)cc2/C=C\\C(=O)Nc2ccc(C(=O)O)cc2)cc1", "inhibition": "-67.2%"},
      {"smiles": "CCN(CC)S(=O)(=O)c1ccc(N2CCOCC2)c(NC(=O)C2COc3ccccc3O2)c1", "note": "(centres undefined)", "inhibition": "1.62%"},
      {"smiles": "Cc1cc(C)cc(NC(=O)NCc2ccccn2)c1", "inhibition": "1.23%"},
      {"smiles": "COc1ccccc1NC(=O)Nc1nnc(Cc2ccc(F)cc2)s1", "inhibition": "1.88%"},
      {"smiles": "COc1ccc(-n2c(SCC(=O)OC(C)C)nnc2-c2ccccn2)cc1", "inhibition": "6.1%"}
    ]}
  ]
}
